# Source: the supplement of paper PMC6555819
# How the values were obtained:
# Test in all cases: PBM binding z-score (relative to random genomic background probes); higher = stronger binding; sequences stand for … in GC…GCGATTGACAGCGTAGAATGAAGG
# [1] = test system: RARb homodimer (NR concentration 270 nM)
# Summary of the method: (§1)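 Ligand-free nuclear receptor dimers were applied to custom Agilent 4×180K protein-binding microarrays whose double-stranded probes carried direct-repeat seeds, single-nucleotide variants, half-site ablations and random human genomic background sequences in 34-nt variable regions. Incubation lasted 1 h. Binding z-scores were computed against the random background probes from regression-normalized fluorescence.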
# [2] = test system: RARg:RXRa (NR concentration 270 nM, RXRa partner concentration 90 nM)
# Summary of the method: as §1
# [3] = test system: RARg homodimer (NR concentration 270 nM)
# Summary of the method: as §1
# [4] = test system: RXRa DBDmut IVT, anti-RXR (DBD mutation: RXRa K156A/R161A, NR concentration 90 nM)
# Summary of the method: as §1
# [5] = test system: RXRa homodimer (NR concentration 180 nM)
# Summary of the method: as §1
# [6] = test system: THRa:RXRa (NR concentration 90 nM, RXRa partner concentration 90 nM)
# Summary of the method: as §1
# [7] = test system: THRa homodimer (NR concentration 90 nM)
# Summary of the method: as §1
# [8] = test system: VDR homodimer (NR concentration 270 nM)
# Summary of the method: as §1
Sequence,PBM binding z-score [1],PBM binding z-score [2],PBM binding z-score [3],PBM binding z-score [4],PBM binding z-score [5],PBM binding z-score [6],PBM binding z-score [7],PBM binding z-score [8]
TCTGCTAGATCAGTTGGTCAGCTAACGAGCTGCC,-0.799,-0.667,-0.644,-0.256,-0.419,-1.77,-1.48,-1.49
TCTATTAGTTGAAGGGCAACAGACGAGTCCGTTT,1.14,0.634,0.745,1.68,0.567,0.209,0.0682,1.55
ACTAGCTGGTCAGCTGAGGTCACACACAATTCGG,4.27,4.27,4.18,0.848,4.03,5.12,4.71,3.25
CGTCCAAGGTCATAGGAGGGCAGTGAAGACAGAT,4.01,5.77,5.89,3.81,5.44,4.83,2.17,3.3
AGAATGTGGTTATTAAGATCAGGGAATTGCGGTC,0.199,-0.113,0.223,-0.0893,0.0791,0.147,0.17,0.201
TCTATTAGTTGAAGGGCAGCCGACGAGTCCGTTT,0.841,0.303,0.318,1.74,0.258,0.00646,0.0713,1.27
CCAGACAGGTGAAAGGTGACTCAGTCTGGTACGC,1.63,2.35,1.15,-0.229,3.18,1.44,0.239,0.14
AGAACGAGGGCAAGGAGTTGATAGCACGGGTGGC,0.992,1.21,1.49,1.12,0.867,0.885,-0.277,1.93
CGTCAAAGTTCAACTATGGTAACGTAAAGCACGC,4.39,5.88,6.65,4.74,4.82,3.57,0.175,4.04
CCTAGTTGCTCAAGGTCACACACGCTATAGGTAC,4.14,4.56,4.78,2.19,4.8,4.05,4.51,4
GCTGCTAGGTCAACTGATGGTCAGCCAAAGCTCG,3.68,5.01,5.1,1.7,2.89,2.86,0.852,-0.263
ACTAGCAGGCCCAGGGTCACTCAAGATTAGTCCG,2.58,2.39,2.01,-0.284,2.78,2.73,1.17,1.14
ATCTCTAGGCAACAAGTTCAGTGAAAGAGAGGAC,1.5,0.455,0.889,0.344,0.308,0.961,0.49,2.1
CCTCGAAGGACAGAAGGTCAGAGCTGTCCGCTTT,3.54,3.21,2.98,0.128,1.76,1.62,0.0154,0.121
AGAATGAGGTTACCAAAGATCGGGGAAACGCTTG,0.666,1.91,1.43,1.5,2.5,2.71,0.699,-0.00618
CCTACTGGGCCAAGGGTCATTGATTCCAATGCTC,3.11,3.67,3.31,-0.197,3.75,2.11,0.000297,1.68
TAGGCTAGGTCATTGGGCCAGTATAGTACGCATC,2.94,3.67,4.61,1.54,2.5,2.54,0.641,1.09
GCTGCTAGGTCAACTGATGGTCAGCTACAGCTCG,3.81,5.01,5.31,1.56,2.82,2.94,0.9,0.228
GCGACTGGGGCATCAGCGGGTTACCATAACTTAA,0.625,0.738,0.196,-0.276,0.347,0.628,-0.267,-0.158
CGTCAAAGTGCAACTAAGGTAACGTAAAGCACGC,1.18,1.58,1.59,1.13,0.815,4.99,1.18,0.128
AGAACGAGGGCAATGAGTTGATACCACGGGTGGC,0.985,1.02,1.7,2.06,0.987,0.993,-0.484,3.27
TCTAGCAGGCCAGAGGATCACTCAAGAGGTACGG,-0.66,-0.277,-0.18,-0.0121,0.0922,-0.78,-0.974,-0.819
CCTACTGGGCCAAAAAGGTGATTGATGCCGATAA,0.483,0.0442,0.047,-0.635,-0.0112,0.0456,-0.353,-0.114

Sequence,PBM binding z-score [1],PBM binding z-score [2],PBM binding z-score [3],PBM binding z-score [4],PBM binding z-score [5],PBM binding z-score [6],PBM binding z-score [7],PBM binding z-score [8]
CCTCGGAGGCCAACAGGAGGTCAGAGCTGCCAGA,3.63,4.76,3.41,-0.221,2.34,2.41,0.431,0.821
CGTCAAAGTTCAACTAAAGTAACGTAAAGCACGC,4.13,5.9,6.97,4.67,5.02,2.61,0.0523,3.56
CGAACTAGGTCAGAACAGGACAGTGAGGGATGAT,2.12,2.44,3.18,0.709,1.47,3.57,0.102,-0.141
ATATGTAGGTTAAGGGTCATTAAGGTTGGTTCGC,4.07,4.66,3.54,1.78,5.92,3.48,1.58,3.96
TCTCGGAGGACACGAGAGGTCAGAGCTCGACATC,4.3,3.89,4.28,0.77,3.07,3.98,1.64,1.81
CGAACTAGATCAAGGACAGTGAATCTCCGCACGC,0.0367,-0.32,0.287,0.258,-0.168,1.22,1.24,-0.103
CCTTACGGGTCACTCCAGGTTTTAGCATCGGAGT,2.77,4.49,4.02,1.79,4.23,4.31,0.0902,1.74
CCTAGCAGGCCAATCTGGGACACTCAAGGCTTGA,-0.286,-0.31,0.0826,-0.25,-0.458,3.08,-0.247,-0.728
TCATATAGGTAATTCAGGTGAAAGTCGGCATCTA,0.654,0.323,0.241,1.73,0.923,2.52,1.8,0.399
CCTTACGGGTCACGGACAGGTTATAGCATTTGGA,3.42,6.84,5.39,1.99,6.76,3.59,0.532,1.16
CTACCATGGTGAACAAGGTCGTTGATTACTATTC,1.04,0.598,0.184,0.982,0.913,1.99,1.1,1.41
TAGCCTAGGTCATTGGGCCCGTATAGTACGCATC,2.73,3.69,4.06,1.8,2.68,3.01,1.43,0.994
TCTGCTAGGTCAACGATGGTTAGCTAATCTGCTA,2.99,3.97,5.29,1.1,2.75,2.9,0.466,-0.391
ATTTCTAGGTAAAAGTTCAGTGAATCCCGAGGAT,2.3,2.15,2.03,1.21,1.88,1.64,0.543,2.1
GATACAGGGTCAGCTAGAGGCCAGAGCATGGAAA,3.06,6.77,4.51,1.31,4.26,3.01,0.132,0.805
TCGAGTCGGTTACCAATGGGGCATTCAGCTTTCT,0.134,-0.35,-0.367,0.329,-0.284,-0.43,-0.423,-0.105
GGAACGAGGGCAATGTTGATAGCATCTGTCGACG,0.983,1.08,1.66,1.93,0.843,0.966,-0.016,0.72
CATCCAAGGTCAATGCTAGGTCAGTGAAAGCATT,4.85,7.59,6.9,3.53,5.4,4.39,2.95,3.16
CCGACTGGGGCAGAAAAGTTACCATACCATCCGG,-0.232,-0.197,0.109,-0.438,-0.0105,-0.43,-0.509,-0.39
CCGACTGGGGCAGAAAGGTTACCAGACCATCCGG,2.18,1.75,1.28,-0.651,1.71,0.99,-0.742,-0.568
TCATATAGGTAAGCAGGTGAAAGTCCGTAAGTTA,0.479,0.2,-0.071,0.903,0.347,0.462,0.196,-0.0581
AGTCAAAGTTCACTTGGTAACGTAAGATTCAGCT,3.71,4.88,5.66,4.24,3.44,1.6,-0.48,4.05
TCAGACAGGTGAAGGAAACTCAGGTACGCAGTCG,0.458,0.429,0.359,1.34,0.487,0.592,0.421,0.426

Sequence,PBM binding z-score [1],PBM binding z-score [2],PBM binding z-score [3],PBM binding z-score [4],PBM binding z-score [5],PBM binding z-score [6],PBM binding z-score [7],PBM binding z-score [8]
CAAACTAGGTCAAGAGCTCAAAGTCCGCTTCCCG,2.98,3.82,4.02,1.34,2.39,2.73,0.891,0.0239
CGTCCAAGGTCAGAGAGCTCAGTGAATGCCGAGT,3.53,4.54,5.24,2.67,3.25,3.14,1.42,1.5
CCTGCTATGTCATGGTCAGCTAATCTACAGTATG,0.419,0.518,0.62,0.877,0.209,-0.0552,-0.368,-0.566
GCTTACGGGTCAAAGGTTATAGGATGAATAGAAT,3.6,6.89,4.67,2.7,9.57,3.78,0.0155,1.65
ATCTCTAGGGAACCAAGTTCAGTGAATGCCGAAC,1.21,0.277,0.53,0.569,0.332,0.497,-0.301,2.58
CCTTACGGGTCACTAACAGGTTATAGCATTTGGA,3.17,5.31,4.12,2.03,4.25,2.98,0.367,1.29
TAGCCTAGGTCATTCAGGGACCAGTATAGAAAGC,2.63,3.94,4.11,1.43,2.72,4.26,0.615,1.19
ATACCAAGGTGATCGTGAGGTCGTTGTTACTAAC,1.7,1.78,0.637,0.951,1.21,3.27,2.64,3.22
ACTAGCAGGCCAAGTTTGGGTCACTCATACAAAG,2.32,2.26,1.53,-0.0603,0.947,2.47,1.27,0.331
GGTACAGGGTCAAGGCCAGAGTACGCGTATTGAT,3.76,5.41,5.03,1.78,5.91,3.58,1.26,2.94
CGTCAAAGTTCAACTAAGGTAACGGAAAGCACGC,4.39,5.99,6.88,4.63,5.09,5.24,1.9,3.47
ACTCGGAGGACAAAGGTCAGAGCTACGCCAGTGA,4.27,5.92,5.23,1.08,5.45,3.35,0.581,1.03
TGAACGAGGTTAAAGATCAGGGAACGTGGCGTCG,0.576,2.39,1.35,0.835,3.89,2.04,-0.132,0.34
CCTTTTAGTTGACCATAAGGGCAACCGAAGCTCG,2.13,1.55,1.08,0.818,0.506,1.8,1.51,0.92
TCTTGTCGATCAACAGGAGGTTAAGAAAGATCGA,0.439,0.322,0.198,0.168,0.805,0.59,-0.736,-0.499
TCCTATAGGTAAACAGGTGAAAGTCCGTAAGTTA,0.829,0.269,0.132,1.06,0.667,0.77,0.418,0.275
CCAGACAGGTGAGAGGTAACTCAGTCTGGTACGC,0.491,0.564,0.526,-0.348,0.784,0.574,-0.109,-0.514
CAAACTAGGTCACGAAAGGACAAAGTCGAATGAC,4.13,5.37,6.43,1.59,4.1,4.56,1.59,1.06
TCTGCTAGGTCTGTTGGTCAGCTAACGAGCTGCC,-0.195,-0.258,-0.599,0.00538,-0.403,-0.454,-0.978,-1.23
CATGCAGGGTCAGCTAGGCCAGAGTAGGGACGGC,3.19,4.53,5.06,1.71,4.75,3,0.624,1.16
CCTAGCAGGCCAATCTGCGTCACTCAAGGCTTGA,-0.405,-0.524,-0.155,0.164,-0.602,-0.51,-0.515,-0.294
ATATGTATGTTATCGGGTCATTCAGTTTGCGCAT,2.47,2.01,1.75,1.81,2.28,3.26,2.66,3.18
